# High-throughput results deposited in PubChem by National Center for Advancing Translational Sciences (NCATS).
# CHX counter: Cycloheximide Counterscreen for Small Molecule Inhibitors of Shiga Toxin; cell reporter, cycloheximide protein synthesis inhibition counterscreen; max response, %; actives 12% (n = 300,000); in the data active = max response mostly above about 13%, no sharp cut-off; inactive = mostly below about 14%; note: read at 38.3 µM for the half of the compounds with a filed dose; 0% is about no effect
# HCV inh: qHTS Assay for Inhibitors of Hepatitis C Virus (HCV) | Huh7.5.1 HCVcc-Cre infection, luciferase reporter, 44 h | Potency, µM (series often up to 41.8 µM), without a hit: at the top dose activity change, negative = inhibition, usual class: inhibitors | actives 3.4% (n = 340,000) | AID 651820, 2012; note: potency is the fitted concentration of half-maximal effect; % is set by controls: 0 for no effect and ±100 for the full control effect
#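 Antiviral activity was scored by luciferase reporter output from cells infected with HCVcc-Cre (~0.5 moi) in presence of compound, 44 h infection period, cells seeded 1,000/well 4 h prior.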
# AMA1-RON2 inh: qHTS for Inhibitors of AMA1-RON; Towards Development of Antimalarial Drug Lead: Primary Screen; AlphaScreen AMA1-biotinylated RON2 peptide binding; actives 0.2% (n = 360,000); Potency, µM (titrated, usually from 58.2 µM), inactives show at the top dose activity change, negative = inhibition, hits mostly inhibitors; Plasmodium falciparum AMA1 (3D7) - RON2 peptide interaction;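 note: potency is the fitted concentration of half-maximal effect; 0% = vehicle wells and -100% = peptide control; nearly all actives have a fitted effect of over 45% in size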
#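 AMA1 (3D7) with his tag at 25 nM final met compounds first, then biotinylated RON2 peptide at 25 nM; detection used donor plus acceptor beads, 10 µg/mL apiece, read by AlphaScreen after 30 min at room temperature.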
# Pf growth 96h: Primary qHTS for delayed death inhibitors of the malarial parasite plastid, 96 hour incubation; P. falciparum luciferase reporter growth, 96 h; Potency, µM (series often up to 28.7 µM), for inactives: at the top dose activity change, negative = inhibition, hits mostly inhibitors; actives 6.9% (n = 320,000); AID 504834, 2011; note: potency is the fitted concentration of half-maximal effect; % is set by controls: 0 for no effect and ±100 for the full control effect
#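 96 h incubation, 37 C, 5% CO2, of luciferase-reporter P. falciparum-infected RBCs (2% hematocrit, 0.05% parasitemia final) with test compounds; endpoint luminescence.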
# Pf growth 48h: Primary qHTS for delayed death inhibitors of the malarial parasite plastid, 48 hour incubation | P. falciparum luciferase growth in erythrocytes, 48 h | Potency, µM (highest dose often 28.7 µM), without a hit: at the top dose activity change, negative = inhibition, actives largely listed as inhibitors | actives 5.9% (n = 310,000) | AID 504832, 2011; note: potency is the fitted concentration of half-maximal effect; % is set by controls: 0 for no effect and ±100 for the full control effect
#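 Read-out is firefly luciferase luminescence from an integrated reporter in P. falciparum, so falling signal marks reduced parasite growth. Infected erythrocytes were at 2% hematocrit and 0.1% parasitemia (final) in Albumax-supplemented RPMI 1640.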
# Shiga toxin inh: A qHTS for Small Molecule Inhibitors of Shiga Toxin | Vero cells, Shiga toxin protein synthesis inhibition reporter | actives 9.2% (n = 290,000) | inhibition, % at 38.7 µM | AID 2315, 2010; in the data active = inhibition mostly above about 28%, no sharp cut-off; inactive = mostly below about 43%; note: 0% is about no effect
# Starred values were filed as active, the others as inactive; i = inactive; ? = inconclusive; . = no result shown; ! = a repeat was not active; [ ] = another dose, or the depositor's remark. Only some compounds are listed: those with a hit (about 21% of all), similar ones and a draw of the others. Unless noted, calls come from the whole dose curve; as a rule, active = well fitted curve in the direction sought with a large enough effect; inconclusive = small, poorly fitted or top-dose-only effect, or another doubt; inactive = no such curve, though single readings can be large; an effect the other way counts as inactive or inconclusive.
SMILES,CHX counter,HCV inh,AMA1-RON2 inh,Pf growth 96h,Pf growth 48h,Shiga toxin inh
O=S(=O)(CCOc1ccccc1)c1nc2ccccc2[nH]1,18*,-15%,1%,?,-12%,23*
Cc1ccc(C(=O)N/C(=C\c2ccc(Cl)cc2)C(=O)NCCN2CCOCC2)cc1,7,-7%,13%,?,-4%,3
CC1CCN(C(=O)CNC(=O)c2ccc(Br)o2)CC1,.,1%,10%,.,.,.
CC(=O)c1cccc(NC(=O)c2cc(-n3cnnc3)ccc2Cl)c1,-2,1%,-1%,.,3%,41
O=C(Nc1ccc(Nc2ccccc2)cc1)c1ccc(F)cc1,36*,10µM*,-18%,-10%,?,33*
O=C(Nc1ccc2nc3n(c(=O)c2c1)CCCCC3)c1ccccc1[N+](=O)[O-],16,?,-6%,7%,-4%,16
O=C(COC(=O)c1cc2ccccc2cc1O)NC1CCCCC1,.,?,-7%,.,.,.
COc1ccccc1CNC(=O)COC(=O)c1cccc(S(=O)(=O)N2CCOCC2)c1,.,11µM*,-14%,10%,2%,.
Cc1sc2ncnc(N3CCC(C(=O)NNC(=O)c4ccccc4Cl)CC3)c2c1C,7,?,37%,8.3µM*,?,-12
COc1ccc(-n2c(-c3ccccc3)c[n+]3c2CCC3)cc1,-3,10µM*,-13%,?,?,-6
CCOCc1nc2nc(Cl)c(Cl)nc2[nH]1,.,.,9%,.,.,.
COC(=O)c1ccc(NC(=O)CNc2ccccc2)cc1,36*,12%,27%,-13%,43%,61*
CCC(=O)N1CCN(c2ccccc2NC(=O)c2cccs2)CC1,-2,-6%,-4%,?,-10%,1
O=C(COC(=O)Cc1c(Cl)cccc1Cl)Nc1ccc(OC(F)(F)F)cc1,2,?,0%,4%,4%,-14
COc1ccc(-c2cc(C(=O)Oc3ccc([N+](=O)[O-])cc3)c3ccccc3n2)cc1,10,37%,-3%,13µM*,-4%,3
Cn1nnc(NC(=O)c2cccs2)n1,10,0%,-10%,-20%,26%,15
Cc1cc(Nc2cc(Cl)cc(Cl)c2)nc(N)n1,7,?,-6%,2.3µM*,1.9µM*,20
COc1ccccc1-n1cc(-c2ccccc2)[nH]c1=S,5,-15%,80%,16%,?,-4
CN(CC(=O)Nc1cccc(F)c1)C(=O)c1ccc(COc2ccccc2)cc1,.,?,60%,6%,?,.
CC1(C)Cc2c(sc(NC(=O)c3ccc(Br)o3)c2C#N)CO1,45*,-29%,-1%,i,223%,71*
OCc1cc(Br)ccc1OCc1nc2ccccc2s1,45*,?,-9%,86%,58%,82*
Cc1cc(C)c(OCCNCc2ccccc2)c(C)c1,-3,-19%,-1%,6%,-16%,.
O=C(NCc1ccc(F)cc1)c1cc(C2CCCN(C(=O)C3CCCCC3)C2)on1 (configuration not stated),.,.,-20%,.,.,.
CCCCc1nc2cc(C(=O)NCc3cc(C)n(C)n3)ccc2o1,25*,-7%,1%,2%,17%,78*
CNC(=S)N(Cc1cc2ccc(OC)cc2[nH]c1=O)CC1CCCO1 (configuration not stated),-4,-29%,-9%,13µM*,-23%,9
SMILES,CHX counter,HCV inh,AMA1-RON2 inh,Pf growth 96h,Pf growth 48h,Shiga toxin inh
CCOC(=O)C(C)Sc1ncc(-c2ccccc2)cn1 (configuration not stated),58*,13%,16%,-13%,?,70*
COc1ccc(-c2noc(CN(C)C(=O)c3ccoc3C)n2)cc1,24*,?,-2%,?,19%,25
CN(C)C(=O)c1ccc(NC(=O)c2cccc(S(=O)(=O)N3CCN(Cc4ccccc4)CC3)c2)cc1,.,?,24%,.,.,.
Cc1[nH]c2ccccc2c1/C=C(\C#N)C(=O)NCC1CCCO1 (configuration not stated),18*,?,-1%,22%,-10%,16
Cc1ccc2sc(-c3ccc(NC(=O)c4cc(-n5cnnc5)ccc4Cl)cc3)nc2c1,62*,0.89µM*,-9%,?,-95%,134*
COC(=O)c1ccc(/C=N/n2c(C)nc3ccccc3c2=O)cc1,21*,7%,-3%,-2%,36%,41*
Cc1[nH]c2ccc(C(=O)OC(C)C(=O)N(C)C3CCCCC3)cc2c1C (configuration not stated),.,?,-29%,?,?,.
O=S(=O)(O)NC1CCCCC1,.,.,.,-28%,?,.
COc1ccccc1NC(=O)CSc1nc(SC)ns1,7,-3%,5%,6%,50%,16
CCOc1ccccc1OCC(=O)Nc1cccc(S(=O)(=O)N2CCCCCC2)c1,.,?,-8%,13µM*,?,.
O=C(COc1ccccc1)NNC(=O)c1ccc(Cl)cc1,.,-3%,59%,?,-21%,.
OC[C@@H]1CN(Cc2ccc(-c3ccccc3)cc2)C[C@H](n2cnc3c(NCc4ccncc4)ncnc32)O1,.,.,-8%,.,.,.
OC(c1cc(F)cc(Cl)c1)c1ncc(-c2ccccc2C(F)(F)F)[nH]1 (configuration not stated),.,.,7%,.,.,.
O=C(OCC(=O)N1CCc2ccccc21)c1c2c(nc3ccccc13)CCCC2,34*,2µM*,-9%,?,8.3µM*,62*
Clc1cccc(Cl)c1-c1noc(CN2CCOCC2)n1,-1,16%,8%,?,10µM*,1
O=C(CSc1nc2ccccc2c(=O)[nH]1)Nc1ccccc1C(F)(F)F,-8,0%,-14%,?,13%,15
Cc1onc(-c2c(Cl)cccc2Cl)c1C(=O)N1CCN(c2ccccc2F)CC1,-1,?,21%,?,13µM*,1
CCOc1ccc(CCNC(=O)c2cccc(-n3cnnn3)c2)cc1OCC,.,?,-6%[11.6 µM],?,?,.
C=CCn1c(SCC(=O)N2CC(C)OC(C)C2)nnc1-c1ccncc1 (configuration not stated),.,-3%,6%,7%,-4%,.
